Assay results published in the supplement of paper PMC8975748.
Counter-ions that a name gives are not always drawn.

The compounds below were run on Saccharomyces cerevisiae BY4741 SeMeCo community (assay: z-score of subpopulation abundance vs DMSO median, subpopulation auxotrophic for L; higher = larger share of this subpopulation than in DMSO controls). Conditions: 10 µM; 24 h; SM minimal medium; subpopulation (auxotrophy): L.
Experimental: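 Fluorescent four-plasmid SeMeCo (self-establishing metabolically cooperating S. cerevisiae BY4741 community; plasmids pH-mRuby2, pL-mWasabi, pU-eCFP, pM-TagRFP657) was grown 24 h in minimal SM medium with each Selleck FDA-approved drug at 10 µM in 384-well plates. Cells were fixed and imaged by high-content confocal microscopy. For each auxotrophic subpopulation (and the prototroph), a z-score gives the deviation from the DMSO vehicle-control population median.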

Point of comparison: `COc1ccc2[nH]c([S@@+]([O-])Cc3ncc(C)c(OC)c3C)nc2c1` [NEXIUM (esomeprazole magnesium)], “z-score of subpopulation abundance” value 1.11. Against it:
- CN[C@H](CC(C)C)C(=O)N[C@H]1C(=O)N[C@@H](CC(N)=O)C(=O)N[C@H]2C(=O)N[C@H]3C(=O)N[C@H](C(=O)N[C@H](C(=O)O)c4cc(O)cc(O)c4-c4cc3ccc4O)[C@H](O)c3ccc(c(Cl)c3)Oc3cc2cc(c3O[C@@H]2O[C@H](CO)[C@@H](O)[C@H](O)[C@H]2O[C@H]2C[C@](C)(N)[C@H](O)[C@H](C)O2)Oc2ccc(cc2Cl)[C@H]1O [Vancomycin HCl] — lower, -0.67
- C=C1CCN([C@H](C)[C@](O)(Cn2cncn2)c2ccc(F)cc2F)CC1 [Efinaconazole] — lower, 0.13
- CN(C)[C@@H]1C(=O)C(C(N)=O)=C(O)[C@@]2(O)C(=O)C3=C(O)c4c(O)ccc(Cl)c4[C@@H](O)[C@H]3C[C@@H]12 [Demeclocycline HCl] — lower, -0.08
- N#Cc1ccc(Oc2ccc3c(c2)COB3O)cc1 [Crisaborole (AN2728)] — higher, 2.57
- C[C@H]1COc2c(N3CCN(C)CC3)c(F)cc3c(=O)c(C(=O)O)cn1c23 [Levofloxacin hydrate] — higher, 1.32
- Cc1cccc(C#Cc2ccccc2)n1 — lower, 0.06
- CN1CCN(CC(=O)N2c3ccccc3C(=O)Nc3cccnc32)CC1 [Pirenzepine dihydrochloride] — lower, -0.62
- CC(C)[C@H](N)C(=O)OCC(CO)OCn1cnc2c(=O)[nH]c(N)nc21 (stereo not given in full) [Valganciclovir HCl] — lower, 0.28
- COC(=O)C1=C(C)NC(C)=C(C(=O)OC(C)(C)CN(C)CCC(c2ccccc2)c2ccccc2)C1c1cccc([N+](=O)[O-])c1 (stereo not given) [Lercanidipine hydrochloride] — higher, 1.4
- COc1ccc(C2CNC(=O)C2)cc1OC1CCCC1 (stereo not given) [Rolipram] — lower, -0.37
- Cc1cc(C)nc(NS(=O)(=O)c2ccc(N)cc2)n1 [Sulfamethazine Sodium Salt] — lower, 0.3
- CCN(CC)CCOC(=O)c1ccc(N)cc1Cl [Chloroprocaine HCl] — lower, 0.95
- Cc1ccc(S(=O)(=O)NC(=O)NN2CC3CCCC3C2)cc1 (stereo not given) [Gliclazide] — lower, -0.2
- O=C(O)c1cc(O)c2c(c1)[C@H]([C@H]1c3cc(C(=O)O)cc(O)c3C(=O)c3c(O[C@@H]4O[C@H](CO)[C@@H](O)[C@H](O)[C@H]4O)cccc31)c1cccc(O[C@@H]3O[C@H](CO)[C@@H](O)[C@H](O)[C@H]3O)c1C2=O [Sennoside A] — lower, -0.65
- COc1ccc(-c2nc3cc(C4=NNC(=O)CC4C)ccc3[nH]2)cc1 (stereo not given) [Pimobendan] — higher, 1.93
- CC1=C(C(=O)O)N2C(=O)[C@@H](NC(=O)[C@H](N)c3ccc(O)cc3)[C@H]2SC1 [Cefadroxil hydrate] — lower, -0.28
- Clc1ccc(C(Cn2ccnc2)OCc2ccc(Sc3ccccc3)cc2)c(Cl)c1 (stereo not given) [Fenticonazole Nitrate] — higher, 4.64
- O=C1[C@H]2CCCC[C@H]2C(=O)N1CCCCN1CCN(c2nsc3ccccc23)CC1 [Perospirone hydrochloride] — lower, 0.16
- NC12CC3CC(CC(C3)C1)C2 [Amantadine] — lower, 0.99
- CONC(=O)Nc1ccc(-c2sc3c(c2CN(C)C)c(=O)n(-c2ccc(OC)nn2)c(=O)n3Cc2c(F)cccc2F)cc1 [Relugolix] — lower, 0.15
- COc1ccc(C(C)=O)c(O)c1 [Paeonol] — lower, 0.17
- CCCCC(=O)O[C@H]1CC[C@H]2[C@@H]3CCc4cc(O)ccc4[C@H]3CC[C@]12C [Estradiol valerate] — lower, -0.51
- CO[C@H]1C[C@@H]2CC[C@@H](C)[C@@](O)(O2)C(=O)C(=O)N2CCCC[C@H]2C(=O)O[C@H]([C@H](C)C[C@@H]2CC[C@H](n3cnnn3)[C@H](OC)C2)CC(=O)[C@H](C)/C=C(\C)[C@@H](O)[C@@H](OC)C(=O)[C@H](C)C[C@H](C)/C=C/C=C/C=C/1C [Zotarolimus(ABT-578)] — lower, 0.32
- CCCc1nn(C)c2c(=O)[nH]c(-c3cc(S(=O)(=O)N4CCN(C)CC4)ccc3OCC)nc12 [Sildenafil Citrate] — lower, -0.61
- CN(C)CCCN1c2ccccc2Sc2ccccc21 [Promazine hydrochloride] — lower, -0.38
- CO/N=C(\C(=O)N[C@@H]1C(=O)N2C(C(=O)O)=CCS[C@H]12)c1csc(N)n1 [Ceftizoxime sodium] — lower, -1.5
- CC(C)N1CCN(c2ccc(OCC3COC(Cn4cncn4)(c4ccc(Cl)cc4Cl)O3)cc2)CC1 (stereo not given) [Terconazole] — lower, 0.04
- O=C(CCCN1CCN(c2ccccn2)CC1)c1ccc(F)cc1 [Azaperone] — lower, 0.29
- CN1CCC(=C2c3ccccc3C=Cc3ccccc32)CC1 [Cyproheptadine hydrochloride] — lower, 0.25
- CCn1cc(C(=O)O)c(=O)c2cc(F)c(N3CCNCC3)nc21 [Enoxacin] — higher, 1.22
- CCCc1cc(C(N)=S)ccn1 [Protionamide] — lower, 0.04
- C[C@H](Nc1ncnc2nc[nH]c12)c1cc2cccc(Cl)c2c(=O)n1-c1ccccc1 [Duvelisib (IPI-145, INK1197)] — higher, 1.3
- C#C[C@]1(O)CC[C@H]2[C@@H]3CCc4cc(OC)ccc4[C@H]3CC[C@@]21C [Mestranol] — lower, 0.33
- O=C(O[C@H]1CN2CCC1CC2)N1CCc2ccccc2[C@@H]1c1ccccc1 [Solifenacin succinate] — lower, -0.16
- COc1ccnc(C[S+]([O-])c2nc3cc(OC(F)F)ccc3[nH]2)c1OC (stereo not given) [Pantoprazole] — lower, 0.22
- CCc1cccc2c3c([nH]c12)C(CC)(CC(=O)O)OCC3 (stereo not given) [Etodolac] — lower, -0.55
- C(=C\c1ccccc1)/CN1CCN(C(c2ccccc2)c2ccccc2)CC1 [Cinnarizine] — lower, 0.22
- CCOC(=O)C1=C[C@]2(CC)CCCN3CCc4c(n1c1ccccc41)[C@@H]32 [Vinpocetine] — lower, 0.01
- CO[C@@H]1[C@@H](O[C@@H]2O[C@H](C)[C@@H](O[C@H]3C[C@@](C)(O)[C@@H](O)[C@H](C)O3)[C@H](N(C)C)[C@H]2O)[C@@H](CC=O)C[C@@H](C)[C@@H](O[C@H]2CC[C@H](N(C)C)[C@@H](C)O2)/C=C/C=C/C[C@@H](C)OC(=O)C[C@H]1OC(C)=O [Acetylspiramycin (ASPM)] — higher, 1.91
